Test results published in article PMC7862700, “An all-to-all approach to the identification of sequence-specific readers for epigenetic DNA modifications on cytosine”.

Assays:
Assay in all cases: DAPPL (digital affinity profiling via proximity ligation, sequencing); 10 mM Tris-HCl pH 7.5, 50 mM NaCl, 1 mM DTT, 4% glycerol, room temperature, 30 min; GST-TFs on glutathione beads, 16-mer random dsDNA library, 0.1% formaldehyde crosslink after washing; high values mean tight binding
Details in all cases: protein: recombinant; tags: N-terminal GST; dsDNA, one strand shown
FLI1 = molecular target: T1, FLI1 (Homo sapiens, UniProt Q01543 1-452)
T1 sequence: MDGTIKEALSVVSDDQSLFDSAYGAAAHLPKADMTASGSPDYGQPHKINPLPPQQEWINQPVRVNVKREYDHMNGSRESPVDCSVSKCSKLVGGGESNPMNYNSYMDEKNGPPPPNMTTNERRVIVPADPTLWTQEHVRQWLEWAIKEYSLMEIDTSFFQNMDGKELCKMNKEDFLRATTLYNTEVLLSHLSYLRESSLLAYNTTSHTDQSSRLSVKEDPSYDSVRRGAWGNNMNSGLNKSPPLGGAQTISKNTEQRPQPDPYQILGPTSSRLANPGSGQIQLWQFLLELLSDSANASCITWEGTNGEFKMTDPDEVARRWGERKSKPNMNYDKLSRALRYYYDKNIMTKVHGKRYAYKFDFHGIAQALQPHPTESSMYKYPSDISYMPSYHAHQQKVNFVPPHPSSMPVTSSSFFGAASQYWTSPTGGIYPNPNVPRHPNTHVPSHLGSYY
Summary of the method: (§1)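 Beads coated with glutathione captured GST-fused human transcription factors that had been expressed in yeast, and the factors were then given DNA barcodes and pooled with a tag-only sample. The pools were incubated with 200 nmole of a random double-stranded 16-mer DNA library in Tris/NaCl/DTT/glycerol buffer for 30 min at room temperature, washed, crosslinked with 0.1% formaldehyde and proximity-ligated with BsaI/T4 ligase at 37 °C for 1 h. PCR amplification and Illumina NextSeq500 sequencing came last. Binding signal is each hexamer's read frequency for a factor divided by its frequency for the tag-only sample.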

ELK1 = molecular target: T2, ELK1 (Homo sapiens, UniProt P19419 1-428)
T2 sequence: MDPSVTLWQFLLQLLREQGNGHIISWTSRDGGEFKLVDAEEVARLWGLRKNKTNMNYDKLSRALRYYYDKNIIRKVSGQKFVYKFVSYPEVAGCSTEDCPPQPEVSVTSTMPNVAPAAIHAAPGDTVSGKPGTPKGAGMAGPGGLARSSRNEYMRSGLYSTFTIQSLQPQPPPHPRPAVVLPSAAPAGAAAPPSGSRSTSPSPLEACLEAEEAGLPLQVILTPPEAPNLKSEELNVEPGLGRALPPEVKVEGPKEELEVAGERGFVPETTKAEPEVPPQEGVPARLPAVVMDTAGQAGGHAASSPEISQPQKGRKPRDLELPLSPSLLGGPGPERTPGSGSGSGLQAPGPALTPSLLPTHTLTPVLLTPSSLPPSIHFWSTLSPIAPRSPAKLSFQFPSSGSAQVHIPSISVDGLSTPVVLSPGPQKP
Summary of the method: as §1

GABPA = molecular target: T3, GABPA (Homo sapiens, UniProt Q06546 1-454)
T3 sequence: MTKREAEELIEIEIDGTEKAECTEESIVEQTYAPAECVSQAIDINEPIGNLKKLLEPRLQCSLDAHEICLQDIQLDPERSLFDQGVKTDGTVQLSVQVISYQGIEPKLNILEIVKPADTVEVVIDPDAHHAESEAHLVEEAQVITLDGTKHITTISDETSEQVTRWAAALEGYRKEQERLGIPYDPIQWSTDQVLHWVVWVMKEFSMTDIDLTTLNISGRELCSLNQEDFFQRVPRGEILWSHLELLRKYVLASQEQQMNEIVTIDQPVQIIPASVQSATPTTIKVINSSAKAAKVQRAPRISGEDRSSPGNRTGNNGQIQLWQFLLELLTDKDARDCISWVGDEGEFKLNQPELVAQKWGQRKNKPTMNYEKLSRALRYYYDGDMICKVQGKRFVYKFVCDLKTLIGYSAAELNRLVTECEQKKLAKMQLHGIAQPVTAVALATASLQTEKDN
Summary of the method: as §1

ERG = molecular target: T4, ERG (Homo sapiens, UniProt P11308 1-479)
T4 sequence: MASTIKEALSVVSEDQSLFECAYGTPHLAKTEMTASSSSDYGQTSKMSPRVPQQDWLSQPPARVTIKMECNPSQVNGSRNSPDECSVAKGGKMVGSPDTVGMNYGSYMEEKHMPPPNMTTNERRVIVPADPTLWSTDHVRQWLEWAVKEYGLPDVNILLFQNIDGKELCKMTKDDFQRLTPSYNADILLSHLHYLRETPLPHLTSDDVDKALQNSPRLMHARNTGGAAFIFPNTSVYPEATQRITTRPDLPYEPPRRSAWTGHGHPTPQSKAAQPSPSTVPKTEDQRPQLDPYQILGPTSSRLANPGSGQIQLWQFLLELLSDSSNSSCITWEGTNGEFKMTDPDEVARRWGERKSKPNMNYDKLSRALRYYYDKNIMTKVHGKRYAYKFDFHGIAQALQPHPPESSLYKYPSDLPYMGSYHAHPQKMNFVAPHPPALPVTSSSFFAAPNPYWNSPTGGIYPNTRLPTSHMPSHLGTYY
Summary of the method: as §1

ELF1 = ELF1 (Homo sapiens, UniProt P32519 1-619)
Summary of the method: as §1

EHF = molecular target: T5, EHF (Homo sapiens, UniProt Q9NZC4 1-300)
T5 sequence: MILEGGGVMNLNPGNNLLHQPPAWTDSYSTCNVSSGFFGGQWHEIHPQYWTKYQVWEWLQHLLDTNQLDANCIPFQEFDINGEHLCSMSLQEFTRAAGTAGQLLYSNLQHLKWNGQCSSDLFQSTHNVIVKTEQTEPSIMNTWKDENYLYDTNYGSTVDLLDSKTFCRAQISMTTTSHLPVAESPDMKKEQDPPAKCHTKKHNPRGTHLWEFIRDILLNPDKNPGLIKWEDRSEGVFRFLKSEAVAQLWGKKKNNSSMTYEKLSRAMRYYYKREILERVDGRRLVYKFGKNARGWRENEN
Summary of the method: as §1

SPI1 = SPI1 (Homo sapiens, UniProt P17947 1-270)
Summary of the method: as §1

SPIB = SPIB (Homo sapiens, UniProt Q01892 1-262)
Summary of the method: as §1

ELK3 = molecular target: T6, ELK3 (Homo sapiens, UniProt P41970 1-407)
T6 sequence: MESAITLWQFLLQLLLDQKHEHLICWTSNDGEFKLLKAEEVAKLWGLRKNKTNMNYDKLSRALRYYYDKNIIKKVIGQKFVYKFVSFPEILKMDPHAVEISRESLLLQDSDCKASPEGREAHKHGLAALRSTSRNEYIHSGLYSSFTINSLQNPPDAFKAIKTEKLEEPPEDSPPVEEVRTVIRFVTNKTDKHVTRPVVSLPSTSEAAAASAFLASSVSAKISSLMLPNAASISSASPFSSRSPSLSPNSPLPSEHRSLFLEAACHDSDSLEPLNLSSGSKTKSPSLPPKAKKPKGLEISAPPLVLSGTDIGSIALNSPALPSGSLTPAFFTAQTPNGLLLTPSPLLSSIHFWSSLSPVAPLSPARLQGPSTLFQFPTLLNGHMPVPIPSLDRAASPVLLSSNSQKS
Summary of the method: as §1

Sequence of ELF1 (P32519 whole entry): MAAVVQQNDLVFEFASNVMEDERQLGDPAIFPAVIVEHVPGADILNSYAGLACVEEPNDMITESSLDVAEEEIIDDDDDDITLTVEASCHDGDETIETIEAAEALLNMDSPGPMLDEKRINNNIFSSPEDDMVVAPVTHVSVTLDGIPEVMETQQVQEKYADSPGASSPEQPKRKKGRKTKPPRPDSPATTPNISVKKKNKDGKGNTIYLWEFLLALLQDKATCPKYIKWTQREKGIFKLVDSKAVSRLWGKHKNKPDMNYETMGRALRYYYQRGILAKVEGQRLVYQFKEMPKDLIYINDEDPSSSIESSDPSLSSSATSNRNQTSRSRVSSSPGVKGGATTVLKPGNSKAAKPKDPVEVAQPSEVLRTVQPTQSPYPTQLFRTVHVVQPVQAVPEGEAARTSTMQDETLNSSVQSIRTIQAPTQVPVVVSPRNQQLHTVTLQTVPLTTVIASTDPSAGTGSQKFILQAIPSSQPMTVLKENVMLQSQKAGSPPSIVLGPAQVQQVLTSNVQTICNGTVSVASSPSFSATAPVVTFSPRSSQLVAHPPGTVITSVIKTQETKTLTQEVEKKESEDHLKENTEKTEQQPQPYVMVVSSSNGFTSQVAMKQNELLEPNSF
Sequence of SPIB (Q01892 whole entry): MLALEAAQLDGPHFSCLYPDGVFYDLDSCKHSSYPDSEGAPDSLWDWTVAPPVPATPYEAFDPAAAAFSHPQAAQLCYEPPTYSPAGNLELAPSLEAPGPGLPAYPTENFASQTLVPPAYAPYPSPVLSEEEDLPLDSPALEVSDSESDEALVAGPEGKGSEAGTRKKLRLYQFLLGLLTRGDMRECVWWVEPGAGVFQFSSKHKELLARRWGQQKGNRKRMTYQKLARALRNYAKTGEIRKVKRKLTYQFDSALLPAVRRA

Sequence	binding signal (FLI1)	binding signal (ELK1)	binding signal (GABPA)	binding signal (ERG)	binding signal (ELF1)	binding signal (EHF)	binding signal (SPI1)	binding signal (SPIB)	binding signal (ELK3)
TATACG	1.32 fold enrichment (6-mer frequency, TF over GST control)	1.31 fold enrichment (6-mer frequency, TF over GST control)	1.3 fold enrichment (6-mer frequency, TF over GST control)	1.24 fold enrichment (6-mer frequency, TF over GST control)	1.31 fold enrichment (6-mer frequency, TF over GST control)	1.2 fold enrichment (6-mer frequency, TF over GST control)	1.2 fold enrichment (6-mer frequency, TF over GST control)	1.35 fold enrichment (6-mer frequency, TF over GST control)	1.22 fold enrichment (6-mer frequency, TF over GST control)
ATTTTG	1.19 fold enrichment (6-mer frequency, TF over GST control)	1.25 fold enrichment (6-mer frequency, TF over GST control)	1.33 fold enrichment (6-mer frequency, TF over GST control)	1.2 fold enrichment (6-mer frequency, TF over GST control)	1.28 fold enrichment (6-mer frequency, TF over GST control)	1.3 fold enrichment (6-mer frequency, TF over GST control)	1.31 fold enrichment (6-mer frequency, TF over GST control)	1.28 fold enrichment (6-mer frequency, TF over GST control)	1.14 fold enrichment (6-mer frequency, TF over GST control)
ATCCAT	1.22 fold enrichment (6-mer frequency, TF over GST control)	1.17 fold enrichment (6-mer frequency, TF over GST control)	1.16 fold enrichment (6-mer frequency, TF over GST control)	1.11 fold enrichment (6-mer frequency, TF over GST control)	1.14 fold enrichment (6-mer frequency, TF over GST control)	1.14 fold enrichment (6-mer frequency, TF over GST control)	1.07 fold enrichment (6-mer frequency, TF over GST control)	1.18 fold enrichment (6-mer frequency, TF over GST control)	1.2 fold enrichment (6-mer frequency, TF over GST control)
GGGCCT	1.26 fold enrichment (6-mer frequency, TF over GST control)	1.29 fold enrichment (6-mer frequency, TF over GST control)	1.3 fold enrichment (6-mer frequency, TF over GST control)	1.16 fold enrichment (6-mer frequency, TF over GST control)	1.27 fold enrichment (6-mer frequency, TF over GST control)	1.27 fold enrichment (6-mer frequency, TF over GST control)	1.15 fold enrichment (6-mer frequency, TF over GST control)	1.23 fold enrichment (6-mer frequency, TF over GST control)	1.32 fold enrichment (6-mer frequency, TF over GST control)
